Measured values taken from the supplement of paper PMC6555819.

What was measured:
Test in all cases: PBM binding z-score (relative to random genomic background probes); higher = stronger binding; sequences stand for … in GC…GCGATTGACAGCGTAGAATGAAGG
[1] = tested on: FXR:RXRa (NR concentration 270 nM, RXRa partner concentration 90 nM)
Summary of the method: (§1)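 Random background probes are the reference for binding z-scores. These scores derive from regression-normalized fluorescence on custom Agilent 4×180K protein-binding microarrays incubated 1 h with ligand-free nuclear receptor dimers. Binding was detected with antibodies against each partner (one per run).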

[2] = tested on: LXRa:RXRa (NR concentration 270 nM, RXRa partner concentration 90 nM)
Summary of the method: as §1

[3] = tested on: LXRa homodimer (NR concentration 270 nM)
Summary of the method: as §1

[4] = tested on: LXRb homodimer (NR concentration 270 nM)
Summary of the method: as §1

[5] = tested on: PPARa:RXRa (NR concentration 270 nM, RXRa partner concentration 90 nM)
Summary of the method: as §1

[6] = tested on: PPARg:RXRa (NR concentration 180 nM, RXRa partner concentration 90 nM)
Summary of the method: as §1

[7] = tested on: PPARg:RXRa 270nM:90nM, anti-RXR (NR concentration 270 nM, RXRa partner concentration 90 nM)
Summary of the method: as §1

[8] = tested on: PPARg:RXRa 30nM:10nM, anti-RXR (NR concentration 30 nM, RXRa partner concentration 10 nM)
Summary of the method: as §1

[9] = tested on: PPARg:RXRa 90nM:30nM, anti-RXR (NR concentration 90 nM, RXRa partner concentration 30 nM)
Summary of the method: as §1

[10] = tested on: PPARg:RXRa DBDmut IVT, anti-RXR (DBD mutation: RXRa K156A/R161A, NR concentration 270 nM, RXRa partner concentration 90 nM)
Summary of the method: as §1

[11] = tested on: PPARg:RXRa IVT, anti-PPARg (NR concentration 270 nM, RXRa partner concentration 90 nM)
Summary of the method: as §1

[12] = tested on: PPARg DBDmut:RXRa IVT, anti-PPARg (DBD mutation: PPARg1 K132A/R137A, NR concentration 270 nM, RXRa partner concentration 90 nM)
Summary of the method: as §1

[13] = tested on: PPARg DBDmut IVT, anti-PPARg (DBD mutation: PPARg1 K132A/R137A, NR concentration 270 nM)
Summary of the method: as §1

[14] = tested on: PPARg homodimer (NR concentration 180 nM)
Summary of the method: as §1

[15] = tested on: PXR:RXRa (NR concentration 270 nM, RXRa partner concentration 90 nM)
Summary of the method: as §1

[16] = tested on: PXR homodimer (NR concentration 270 nM)
Summary of the method: as §1

[17] = tested on: RARa:RXR (NR concentration 270 nM, RXRa partner concentration 90 nM)
Summary of the method: as §1

[18] = tested on: RARa homodimer (NR concentration 270 nM)
Summary of the method: as §1

[19] = tested on: RARb:RXRa (NR concentration 270 nM, RXRa partner concentration 90 nM)
Summary of the method: as §1

Sequence	PBM binding z-score [1]	PBM binding z-score [2]	PBM binding z-score [3]	PBM binding z-score [4]	PBM binding z-score [5]	PBM binding z-score [6]	PBM binding z-score [7]	PBM binding z-score [8]	PBM binding z-score [9]	PBM binding z-score [10]	PBM binding z-score [11]	PBM binding z-score [12]	PBM binding z-score [13]	PBM binding z-score [14]	PBM binding z-score [15]	PBM binding z-score [16]	PBM binding z-score [17]	PBM binding z-score [18]	PBM binding z-score [19]
ATATGTAGGTTAGCGGGGGTCATTCAGACTAGGC	5.82	5.95	3.96	8.88	5.81	6.96	6.71	4.14	6.07	7.07	6.87	5.31	9.65	3.57	6.34	3.48	5.77	1.94	3.55
CCTAGTTGGTCAGGAAGTCACACACCGGATATGA	0.197	0.331	0.553	0.257	0.239	0.696	0.592	0.308	0.322	0.63	0.621	-0.0162	0.0813	1.03	0.246	0.549	0.014	1.63	0.892
CCTAGTGGGTCAGGAGGTCACACACCGGATATGA	4.27	4.06	1.62	0.0765	5.31	7.91	6.77	4.29	6.31	5.23	7.22	0.727	0.445	3.37	4.62	0.774	5.66	1.06	4.42
ATGGAAAGGTCGTGAGGTGAGTATACAGAAAGGC	5.97	4.01	0.412	1.01	5.3	4.74	4.66	1.89	3.12	0.309	2.67	0.977	1.59	2.23	3.42	1.13	4.64	1.17	4.41
AATACAGGGTGATCGTAGGCCAGAGTACGCACAG	-0.0324	0.162	-0.234	-0.0404	0.576	1.2	0.407	0.131	0.149	0.342	1.51	0.927	0.662	0.342	0.0587	0.139	0.29	0.275	0.432
ATATGTAGGTTAGCTGGAGTCATTCAGACTAGGC	0.00563	1.28	-0.0336	0.0591	2.34	3	2.47	0.982	1.63	6.03	6.03	1.63	1.57	0.988	0.231	-0.186	0.556	0.257	0.61
ATCGAAAGGTCGTGAGGTGAGTACACAGAAAGGC	4.79	4.23	0.197	0.501	5.02	3.98	4.57	1.74	3.26	0.432	2.33	1.04	0.897	2.45	3.57	0.557	4.33	0.76	3.91
CCTACTGGGCCAAGGTCATTGACCAGTCAAAGCA	3.77	4.03	1.67	-0.702	4.03	4.3	4.66	2.17	4.38	3.82	4.84	-0.707	-1.06	1.94	3.71	1.37	3.95	-0.225	3.45
GTACCAAGGTGAATAGGTCGTTGATGAGTAGGCG	0.835	0.771	-0.075	-0.364	2.08	1.61	1.8	0.486	1.17	1.99	2.78	0.41	0.294	1.84	0.719	-0.224	1.72	0.00144	1.94
TCTAGCTGGTCACGGAGGTCACACACGACGGGTA	3.41	3.79	2.37	0.0556	3.88	3.35	3.83	2.33	3.14	1.56	3.5	0.457	0.217	3.03	4.91	0.955	5.08	1.08	3.81
ACTAGTTGGTCAGCTGGGGTCACACACAATTCGG	3.81	3.01	0.525	0.369	4.47	2.37	3.06	0.707	2.36	1.23	2.46	0.596	-0.0449	2.5	5.82	1.23	6.17	0.784	3.33
CACACTAGGTCAAAGGTCAAAGTCGAGCCAACCA	8.41	7.68	6.65	3.73	7.75	13.9	11.2	14	14	8.09	8.84	5.62	4.09	7.33	7.4	2.74	9.26	4.38	5.87
ATCGAAAGGTCGTGAGGTGAGTTTACAGAAAGGC	5.54	4.05	0.339	0.313	5.21	4	4.18	1.98	3.05	0.311	2.19	0.802	0.81	2.01	4.1	1.52	4.59	0.718	4.08
CCTTACGGGTCAAGGTTATACCACGGGTGGTACG	5.46	3.7	0.309	0.0291	4.99	4.6	4.47	1.63	3.83	1.19	3.53	-0.379	-0.205	3.33	3.49	0.498	4.11	1.71	4.21
AGTCGGAGGACAAAGGTCAGAGCTACGCCAGTGA	3.97	4.34	1.6	0.26	5.01	7.55	7.07	5.94	7.56	0.569	3.68	0.374	-0.0334	3.93	3.98	0.166	5.06	1.59	4.31
CGTCCAAGGGCAATGCTAGGTCAGTGAAAGCATT	0.683	2.37	0.414	-1.33	0.934	-0.00472	0.084	-0.775	-0.291	0.816	0.945	-1.98	-1.04	1.08	1.04	-0.135	1.55	-0.607	3.1
CCTACTGGGCCACGAAAGGGCATTGATTCAGTGA	-0.208	0.621	-0.166	-1.21	1.7	1.78	1.95	0.197	0.806	5.38	5.14	0.311	0.299	-0.0604	0.616	-0.539	0.471	-0.24	1.69
ACTCGGAGGACAAAGGTCAGAACTACGCCAGTGA	3.87	4.07	1.47	1.03	4.61	7.34	7.11	4.87	7.69	0.613	3.35	0.492	-0.388	4.36	3.9	0.428	4.98	2.66	4.04
ATATGTAGGTTATCGGGTCATTCATTTTGCGCAT	3.17	3.12	1.9	1.4	5.09	7.3	6.11	3.77	5.76	7.75	7.84	5.27	4.21	4.1	3.39	1.23	3.75	2.1	2.43
CCTACAGGGCCAAGGTCATTGATCAGTCAAAGCA	3.24	3.38	0.911	-0.2	3.78	2.72	3.94	1.45	3.32	0.158	1.47	-0.788	-0.319	1.8	3.54	1.53	3.67	0.267	3.47
AGAGTGAGGTTACCAAAGATCAGGGAAACGCTTG	2.09	6.39	0.104	0.461	3.01	1.54	1.63	0.448	1.15	1.07	1.49	-0.228	-0.0667	0.744	1.7	0.558	1.97	0.667	2.48
CCTAGTTGGTCAAGGTCACGCACGCTATAGGTAC	4.95	4.55	2.22	0.524	4.31	3.69	4.15	1.96	3	2.54	3.78	0.403	0.558	3.73	4.64	2.27	4.99	2.21	4.31
AGTCAAAGTTCATCAAGGTAACGTAAGATATGCT	6.08	5.78	4.24	1.31	4.64	6.46	6.38	3.52	5.75	0.277	3.34	1.59	1.26	3.05	5.4	9.31	4.3	2.24	4.9
CCTACTGGGCCATTCAGAGGTCATCGATCATATG	2.91	4.22	6.05	0.293	4.19	2.51	3.01	1.49	2.37	4.55	4.6	1.41	-0.27	5.67	5.11	2.18	5.25	1.9	3.29
CATAGTTGGTCAAGGTCACACACGCTATAGGTAC	4.26	4.07	1.83	1.1	4.12	3.78	3.92	1.88	3.28	1.92	3.93	1.23	1.92	3.69	4.35	2.19	4.44	1.85	4.04
CGTCCAAGGTAAATGCTAGGTCAGTGAAAGCATT	0.57	1.38	0.935	-0.419	0.673	-0.228	-0.117	-0.486	-0.493	0.714	0.881	-1.05	-0.95	0.424	0.128	-0.305	0.803	-0.343	1.61
